In PubChem BioAssay (EPA / NIEHS):
“And” between values parts separate entries of the source, which are not always exact repeats. Equal values may be shown once. The source made the active and inactive calls. How the source made its calls: active means hit-call score of the fitted dose curve at least 0.9, where 1 is the maximum; inactive means score below 0.9.

read-out: Urokinase-type plasminogen activator receptor (uPAR), PLAUR (gene 5329); assay: BSK_BE3C_uPAR: BioMAP Diversity Plus: BE3C Assay for Urokinase-type plasminogen activator receptor (uPAR) Biomarker Activity (AID 2283039); settings: primary human bronchial epithelial cells; actives raise or lower the signal;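 on outcome: cells exposed to compound for one day before measurement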
Protocol: BSK_BE3C is a cell-based, multiplexed-readout assay that uses bronchial epithelial cell, a human lung primary cell, with measurements taken at 24 hours after chemical dosing in a 96-well plate.BSK_BE3CAR is an assay component measured in the BSK_BE3C assay. It measures uPAR antibody related to regulation of gene expression using ELISA technology.Data from the assay component BSK_BE3CAR was analyzed into 1 assay endpoint. This assay endpoint, BSK_BE3CAR, was analyzed with bidirectional fitting relative to DMSO as the negative control and baseline of activity. Using a type of binding reporter, gain or loss-of-signal activity can be used to understand changes in the signaling as they relate to the gene PLAUR. Furthermore, this assay endpoint can be referred to as a primary readout, because this assay has produced multiple assay endpoints where this one serves a signaling function. To generalize the intended target to other relatable targets, this assay endpoint is annotated to the cytokine intended target family, where the subfamily is plasmogen activator.
The levels of cell surface (or secreted, indicated by the prefix "s") biomarker endpoints were measured by ELISA. Overt cytotoxicity to cells in confluent adherent cultures (all systems other than the BT system) was assessed by measuring total protein levels using sulforhodamine B (SRB) staining in parallel cultures at the time of biomarker measurements, indicated as SRB endpoints. For proliferation assays for adherent cell types, individual cell types are cultured at sub-confluence and relative cell numbers quantified by SRB staining at time points optimized for each system (48 h: 3C and CASM3C systems; 72 h: BT and HDF3CGF systems; 96 h: SAg system). SRB was performed by staining cells with 0.1% SRB after fixation with 10% TCA and reading wells at 560 nm.Viability and proliferation of PBMC (T cells) was quantified by Alamar Blue reduction for the SAg and BT systems. For PBMC viability (referred to as PBMC Cytotoxicity within the assay endpoint names), cells were plated (75,000/well in a 96-well plate) and then chemical samples added for 1 h before addition of activators, SEB and TSST-1 (20 ng/mL final concentration each). Cells were incubated for 90 h. Then, Alamar Blue (20 uL/well) (Invitrogen, Cat DAL1100) was added for 6 h, and the plates were read with a fluorescence microplate reader at 546/580 nm (excitation/emission). For PBMC proliferation, cells were plated and activated as above but incubated for only 16 h prior to addition of Alamar Blue. Plates were read after 6 h.

SMILES | outcome | AC50
CCCCC/C=C\C/C=C\CCCCCCCC(=O)OC | inactive | –
O=C1CCCN1CCO | inactive | –
COc1ccc2nc(N)sc2c1 | inactive | –
CCO[Si](CCCN=C=O)(OCC)OCC | inactive | –
C=CCOc1c(Br)cc(Br)cc1Br | – | 25.2 µM (active)
O=Nc1ccc(O)cc1 | inactive | –
C/C=C\C/C=C/CCCCCCCCOC(C)=O | inactive | –
CCCCC(CC)COC(=O)c1ccccc1O (stereo unspecified) | inactive | –
CC(C)(c1cc(Br)c(OCCO)c(Br)c1)c1cc(Br)c(OCCO)c(Br)c1 | inactive | –
CC(C)C(=O)C(C)C | inactive | –
O=C(Cl)c1cc(C(=O)Cl)cc(C(=O)Cl)c1 | – | 24.4 µM (active)
COCc1c(C(C)C)nc(C(C)C)c(/C=C/[C@@H](O)C[C@@H](O)CC(=O)O)c1-c1ccc(F)cc1 | inactive | –
CCOc1nc(F)cc2nc(S(=O)(=O)Nc3c(Cl)cccc3C(=O)OC)nn12 | inactive | –
C=C[Si](OC(C)=O)(OC(C)=O)OC(C)=O | inactive | –
CCCCCCCCc1ccc(Nc2ccc(CCCCCCCC)cc2)cc1 | inactive | –
c1ccc2c(c1)ccc1ncccc12 | inactive | –
C=CC(=O)OCC(Br)CBr (stereo unspecified) | inactive | –
CCO[Si](C)(OCC)OCC | inactive | –

SMILES | outcome | AC50
Nc1ccc(N)c(Cl)c1 | – | 11.1 µM (active) and 4.19 µM (active)
c1ccc(-c2ccccn2)nc1 | inactive | –
C#CC1(O)CC[C@H]2[C@@H]3CCC4=CCCC[C@@H]4[C@H]3CC[C@@]21C (stereo partly specified) | – | 20 µM (active)
c1ccc2c(c1)ccc1cc3c(ccc4ccccc43)cc12 | inactive | –
CCCCC(CC)COCC1CO1 (stereo unspecified) | inactive | –
C=CC=CC=CCCCCC | inactive | –
O=C(c1ccc(O)cc1)c1ccc(O)cc1O | inactive | –
CCCCNc1ccc(NCCCC)c2c1C(=O)c1ccccc1C2=O | – | 6.83 µM (active)
N#[N+]c1ccc2c(S(=O)(=O)[O-])cccc2c1O | inactive | –
S=C(NC1CCCCC1)NC1CCCCC1 | inactive | –
CCOC(=O)c1ccccc1C(=C1C=C(Br)C(=O)C(Br)=C1)c1cc(Br)c(O)c(Br)c1 | – | 7.89 µM (active) and 4.27 µM (active)
CN1C(=O)N(C)C(O)C1O (stereo unspecified) | inactive | –
O=C(Nc1ccccc1SSc1ccccc1NC(=O)c1ccccc1)c1ccccc1 | inactive | –
O=c1c2ccccc2oc2ccccc12 | inactive | –
CO[Si](OC)(OC)c1ccccc1 | inactive | –
CC1OC1C1CCC2(C)OC2C1 (stereo unspecified) | inactive | –
C=CCOCC(O)CCl (stereo unspecified) | inactive | –
CCCCCCCCCCCCCCCC[N+](C)(C)CC | – | 2.08 µM (active)
